GRIN3A LBD mod: modulates the human NR3A ligand-binding domain. Tm shift relative to glycine control, % at 25 µM. 2.5% of 340,000 active. NR3A LBD differential scanning fluorimetry, Tm shift; 0% = protein alone, 100% = glycine-bound protein. AID 1259313;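 active = melting temperature shift of at least 10% of the positive control shift, at one fixed dose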
dFosB act-1: activators of mouse delta FosB homodimer | activation, % at 25 µM | 0.99% of 340,000 active | purified delta FosB, TAMRA-CDK5 oligo fluorescence polarization; percent of positive-control signal above neutral wells | P13346;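 active = mean activation above about 17%, with every replicate also reaching it, limit read from the data, passing the limit was not always enough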
Target sequence (P13346 whole entry, looked up): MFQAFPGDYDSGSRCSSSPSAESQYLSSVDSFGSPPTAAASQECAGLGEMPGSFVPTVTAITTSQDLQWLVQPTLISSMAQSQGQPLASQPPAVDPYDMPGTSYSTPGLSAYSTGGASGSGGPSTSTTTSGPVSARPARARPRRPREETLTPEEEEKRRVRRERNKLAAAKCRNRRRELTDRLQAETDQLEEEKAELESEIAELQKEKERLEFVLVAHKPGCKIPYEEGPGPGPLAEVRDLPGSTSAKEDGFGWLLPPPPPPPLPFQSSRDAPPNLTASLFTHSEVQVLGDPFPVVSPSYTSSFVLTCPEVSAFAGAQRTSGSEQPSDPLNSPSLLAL
NALP1 yeast inh: inhibitors of NALP1 inflammasome in yeast | 0.61% of 280,000 active | S. cerevisiae NALP1/ASC/caspase-1 growth, X-gal OD620, 72 h | inhibition, % at 10 µM | AID 2071; in the data active = inhibition mostly above about 24%, no sharp cut-off; inactive = mostly below about 32%
CR mimetic SO: yeast age-related superoxide inhibition as caloric restriction mimetic. 0.18% of 330,000 active. superoxide response (% of plate mean), % at 10 µM. S. cerevisiae aged cells, superoxide DHE fluorescence; stronger effect = lower value. AID 2690;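 active = superoxide response under a set limit, about three screen SD below normal, cut at about 65% in these data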;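 also: yeast aged for seven days with compound at 30 °C before DHE staining; 100% = average MFI of all compound-treated wells on the plate with controls excluded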
UBC13 polyUb: inhibitors of human UBC13 polyubiquitin chain formation. AID 485273. inhibition, % at 20 µM. TR-FRET. 0.47% of 330,000 active. P61088; in the data active = inhibition above about 45%, passing the limit was not always enough
Target sequence (P61088 whole entry, looked up): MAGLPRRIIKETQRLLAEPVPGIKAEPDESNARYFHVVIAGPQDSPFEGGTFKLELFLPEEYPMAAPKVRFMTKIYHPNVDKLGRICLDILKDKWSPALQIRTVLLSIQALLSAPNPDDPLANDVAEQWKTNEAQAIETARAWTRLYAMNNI
dFosB act-2: activators of mouse delta FosB homodimer DNA binding. activation, % at 24.9 µM. purified delta FosB, TAMRA-CDK5 oligo fluorescence polarization; normalised: neutral wells 0, positive control 100. AID 588690. shares compounds with dFosB act-1. 2,400 tested, under 10 active;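 active = highest replicate activation at or above 34% and every replicate reaching that threshold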;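 also: higher polarization means more probe DNA bound by delta FosB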
* = called active by the depositor; / = no result shown. Compounds with a hit are over-represented: about 4.3% of the library has one in this group of screens.

SMILES	GRIN3A LBD mod	dFosB act-1	NALP1 yeast inh	CR mimetic SO	UBC13 polyUb	dFosB act-2
O=C(NCCS(=O)(=O)N1CCN(c2ccccc2)CC1)c1ccc2c(c1)OCO2	1	6	/	107	2	/
CCC1CCCCN1C(=O)CCNS(=O)(=O)c1ccc2c(c1)oc(=O)n2C (configuration not stated)	0	-2	15	99	-14	/
C#CCOCCOCCOCCNc1nc(N2CCN(C(=O)CCCCCCCCCCNC(=O)[C@@H](CCSC)n3cc(CCO)nn3)CC2)nc(N2CCN(C(=O)CCCCCCCCCCNC(=O)[C@@H]([C@H](C)O)n3cc(C)nn3)CC2)n1	0	-5	/	101	22	/
OC(CCc1ccncc1)COc1ccccc1 (configuration not stated)	1	-1	/	91	5	/
Cc1cc(NS(=O)(=O)c2ccc(NC(=O)NC(C)(C(F)(F)F)C(F)(F)F)cc2)no1	-3	6	14	97	3	/
CC(=O)c1c(C)[nH]c(C(=O)Nc2cccc(S(=O)(=O)N(C)c3ccccc3)c2)c1C	-2	-6	2	116	13	/
O=C(CCNS(=O)(=O)c1ccc(Br)cc1)NCc1ccc(Cl)cc1	-5	-2	1	126	6	/
O=C(COc1ccc(/C=N/NC(=O)c2ccccc2O)cc1)Nc1ccc([N+](=O)[O-])cc1	37*	24*	25	91	-1	-3
Cn1cnc(S(=O)(=O)N2CCN(C(c3ccc(F)cc3)c3ccc(F)cc3)CC2)c1	5	3	0	94	3	/
Cn1cnnc1SCC(=O)Nc1ccc(OCc2ccccc2)cc1	-1	-3	0	102	10	/
Cn1c(=NC(=O)c2ccc(S(=O)(=O)N3CCCc4ccccc43)cc2)sc2cc(S(C)(=O)=O)ccc21	-2	1	23	121	-3	/
CC(OC(=O)C1CC1)C(=O)Nc1cccc(S(=O)(=O)N2CCOCC2)c1 (configuration not stated)	-2	-1	/	84	10	/
COc1ccc(NC(=O)Nc2ccccc2F)cc1Cl	20*	22*	-21	92	9	2
Cc1cccc(Cc2nc3ccccc3[nH]2)c1	-1	2	/	/	/	/
CCOc1cccc(C2/C(=C(/O)c3ccc4c(c3)CC(C)O4)C(=O)C(=O)N2Cc2ccncc2)c1 (configuration not stated)	-2	-11	22	90	-21	/
C=CCNc1nc(Nc2ccc(-c3nc4ccccc4o3)cc2)nc(N2CCOCC2)n1	-4	28*	20	97	18	2
Oc1ccc(C[C@H]2CNC(=S)N2CC2CCCN2C[C@H](Cc2ccccc2)N2C[C@H](Cc3ccc(O)cc3)N(CCc3ccccc3)C2=S)cc1 (some centres not stated)	31*	67*	/	/	/	1
N#Cc1ccccc1COC(=O)CCCC1=NS(=O)(=O)c2ccccc2N1	0	-6	8	99	-5	/
O=C(Cn1cnc2c(oc3ccccc32)c1=O)NCCc1ccccc1	-1	61*	/	100	-2	-3
Cc1ccc(NC(=O)CSc2nc3nc(C)cc(C)c3c(=O)[nH]2)cc1	0	22*	-1	98	-7	4
NC(=O)c1ccc(NC(=O)COC(=O)c2ccc(Br)o2)cc1	1	-4	/	99	-2	/
O=C(Nc1ccccc1C(=O)NC1CC1)c1ccccc1F	-5	3	/	97	10	/
Cc1cc(C)c2c(N)c3ccccc3nc2n1	-4	31*	33	99	-32	4
Cc1cn(-c2cc(C(=O)Nc3ccc(C)c(NC(=O)N4CCNC4=O)c3)cc(C(F)(F)F)c2)cn1	-4	56*	/	100	4	-2
NC(=O)c1cc(-c2ccncc2)nc2ccc(Cl)cc12	2	-9	20	113	-6	/
SMILES	GRIN3A LBD mod	dFosB act-1	NALP1 yeast inh	CR mimetic SO	UBC13 polyUb	dFosB act-2
CCCOC(=O)c1cccc(NC(=O)COc2ccc([N+](=O)[O-])cc2)c1	-5	19*	20	74	-8	3
C=C(C)[C@@H]1CC=C(CN2CCN(Cc3ccccc3)CC2)CC1	1	-5	5	95	10	/
COc1ccc(OCC(=O)Nc2nc3ccc(NC(C)=O)cc3s2)cc1	14*	23*	5	106	14	8
COc1ccc(NC(=O)CSc2nc3ccccc3c(=O)n2Cc2cccs2)c(OC)c1	/	/	33	97	9	/
O=C(COC(=O)c1cc(S(=O)(=O)Nc2ccccc2Cl)ccc1O)Nc1nc2ccccc2s1	24*	32*	-8	/	/	7
Cc1ccc(CCNC(=O)c2cc(-c3ccncc3)nc3ccc(S(=O)(=O)N4CCOCC4)cc23)cc1	2	30*	11	91	2	2
Cc1cccc(-n2nnnc2SCC(=O)N(CC(C)C)c2c(N)n(CC(C)C)c(=O)[nH]c2=O)c1	-1	32*	-4	107	6	6
NC(=O)CC(NC(=O)Cc1cccc2ccccc12)c1ccc(NCc2ccc(F)cc2)c([N+](=O)[O-])c1 (configuration not stated)	-4	32*	/	108	-16	-6
O=c1cc(-c2ccccc2Cl)oc2c([N+](=O)[O-])c(O)cc(O)c12	-9	-6	13	130	-13	/
COc1ccc(NC(=O)CN(c2ccc(OC)cc2)S(=O)(=O)c2ccc(OC)c(OC)c2)cc1	-1	52*	4	100	1	6
C#CCOc1nc(Nc2cccc([N+](=O)[O-])c2)nc(OCC#C)n1	-9	29*	-10	100	11	2
Cc1ccc(COc2cccc(/C=N/NC(=O)c3nnn(-c4nonc4N)c3C)c2)cc1	0	53*	22	100	-1	0
CCn1c2ccc(C)cc2c2n[nH]c(=S)nc21	0	-3	0	109	-18	/
NS(=O)(=O)c1ccc(CCNC(=O)c2cc(-c3ccccc3)nc3ccccc23)cc1	-4	3	36	92	-10	/
Cc1ccc(-n2c(SCC(=O)Nc3cc(C)on3)nc3c([nH]c4ccccc43)c2=O)cc1	2	26*	28	98	-4	3
CCC(C)n1c(=O)c(C(=O)Nc2ccccc2S(N)(=O)=O)c(O)c2ccccc21 (configuration not stated)	-2	74*	15	95	44	2
COc1ccc(-c2ccc(=O)n(CC(=O)Nc3ccc4c(c3)OCCO4)n2)cc1	3	22*	2	113	10	-3
Cc1ccc(OCCCCN(C)Cc2ccccc2)c(Br)c1	-1	25*	51*	84	14	0
CNC(=O)c1c[nH]c2ccc(S(=O)(=O)Nc3cccc(SC)c3)cc2c1=O	-1	19*	16	97	-2	2
O=C(Nc1ccccc1Cl)N(Cc1nc2ccccc2c(=O)[nH]1)Cc1cccs1	-12	33*	10	110	7	1
NS(=O)(=O)c1ccc(NC(=O)COC(=O)/C(=C/c2cccs2)c2cccs2)cc1	0	27*	17	100	12	1
O=S(=O)(c1ccc(Cl)cc1)N1CCN(Cc2ccc(O)c3ncccc23)CC1	-4	4	6	102	-26	/
Cc1oc(=O)cc(OCc2ccccc2)c1C	-1	-9	/	107	/	/

Screening results deposited in PubChem by several laboratories.
